# Test results as given in PubChem BioAssay (NCI).
# The panel holds about 83,000 compounds, 20% with a hit somewhere; the sample as a whole holds those more often.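 Assay: single dose, 48 h. Readout: percent growth (0 = no net growth; negative = cell death). Active: <10.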 A number with no mark means an inactive call. Active and inactive are the calls of the source.
# Key:
# Test in all cases: NCI-60 one-dose screen, 48 h (100 = growth as untreated, 0 = no growth, -100 = all killed)
# Settings in all cases: 10 µM unless noted
# SK-MEL-2 melanoma = tested on: SK-MEL-2 melanoma
# EKVX NSCLC = tested on: EKVX NSCLC
# SN12C renal = tested on: SN12C renal
# UO-31 renal = tested on: UO-31 renal
# TK-10 renal = tested on: TK-10 renal
# ACHN renal = tested on: ACHN renal
# CAKI-1 renal = tested on: CAKI-1 renal
# A498 renal = tested on: A498 renal
# CCRF-CEM leukemia = tested on: CCRF-CEM leukemia
# MOLT-4 leukemia = tested on: MOLT-4 leukemia
SMILES,growth (SK-MEL-2 melanoma),growth (EKVX NSCLC),growth (SN12C renal),growth (UO-31 renal),growth (TK-10 renal),growth (ACHN renal),growth (CAKI-1 renal),growth (A498 renal),growth (CCRF-CEM leukemia),growth (MOLT-4 leukemia)
CCNCCCn1c2c(c3ccc([N+](=O)[O-])cc3c1=O)C(=O)c1cc(OC)cnc1-2,-27.8% (active),8.7% (active),1.09% (active),-85.1% (active),-27.6% (active),-61.1% (active),-58.5% (active),-89.2% (active),3.93% (active),-4.26% (active)
CC(=O)c1c(C)[nH]c(-c2nc3ccc(N4CCN(C)CC4)cc3[nH]2)c1-c1ccc2c(c1)OCCO2,76.4%,45.2%,58.5%,9.19% (active),1.44% (active),29.3%,13.3%,45.5%,50.3%,58.3%
O=S(=O)(NCCNc1cc(-c2cn(-c3ccccc3)nc2-c2cccc(O)c2)ccn1)c1ccc(Cl)cc1,34.9%,52.1%,39.4%,23%,50.5%,28.5%,41%,34.9%,9.05% (active),8.1% (active)
Cc1nc([P+](c2ccccc2)(c2ccccc2)c2ccccc2)c(Sc2sc(-c3ccccc3)nc2[P+](c2ccccc2)(c2ccccc2)c2ccccc2)o1,3.95% (active),14.8%,7.4% (active),20.9%,38.7%,17.3%,15.4%,-9.69% (active),18.4%,13%
Cn1cc(-c2nc(-c3cn(C)c4ncccc34)cs2)c2ccccc21,28.6%,62.6%,52.8%,62.4%,50.5%,49.6%,28.3%,45.4%,47.1%,31.7%
O=S(=O)(NCCNc1cc(-c2cn(-c3ccccc3)nc2-c2cccc(O)c2)ccn1)c1ccc(C(F)(F)F)cc1,56.2%,52.3%,33.9%,-39.8% (active),59.9%,18.3%,-1.88% (active),52.6%,16.9%,4.81% (active)
N#CCCCCCn1c2ccccc2c2c3c(c4c5ccccc5n(CCCCCC#N)c4c21)C(=O)N(O)C3=O,85%,95%,79.8%,58.2%,95.3%,83.8%,0.852% (active),107%,74.5%,73.8%
Nc1nc2c3ccncc3cc(-c3cccc(Cl)c3)c2c2cnccc12,59.1%,62.2%,36.4%,29.7%,32.3%,26.6%,29.1%,-12% (active),20%,3.17% (active)
O=C(N/N=C\c1c(O)ccc2ccccc12)C1CC1,35.1%,32.1%,66.5%,8.64% (active),78.1%,23.6%,2.09% (active),102%,11.9%,9.27% (active)
Nc1ncnc2nc(Br)[nH]c12,102%,105%,100%,101%,96.2%,98.7%,93%,98.1%,94.3%,96.1%
Cc1ccc(S(=O)(=O)Nc2ccc(-c3cc(-c4cccc(F)c4)c(C#N)c(=O)[nH]3)cc2)cc1,112%,83.4%,83.7%,68.6%,115%,91.3%,60.2%,85.2%,68.4%,76.9%
Cn1nc(-c2ccccc2)c2c(-c3ccccc3)onc2c1=O,40.1%,54.2%,45.4%,39.6%,53%,58.4%,36.5%,24.6%,20.9%,42.8%
Cc1ccc(N(CC(=O)Nc2ccc(S(=O)(=O)NC3CCN(C)CC3)cc2)S(=O)(=O)c2ccc(Cl)cc2)cc1,104%,99.4%,85%,83.3%,105%,96.6%,89%,84.6%,20.9%,70.5%
